Inconclusive results are not listed. A call without a number means that no potency is given here. A number with no mark means an inactive call. Activity calls are given as the source filed them. The call rests on the fitted dose curve; in most records, active means well fitted cell-killing curve with a large enough effect in the repeat runs; inconclusive means weak or mixed curves, or effect the other way; inactive means flat fitted curve, though single readings scatter.
Tests used:
[1] = cAMP Responsive Elements (CRE) small molecule antagonists, cell-based qHTS assay: qHTS cell viability counter screen (AID 2060913); further: nearly all actives have a fitted effect of over 40% in size
Method in brief: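 Cytotoxicity counter screen multiplexed with the CRE-bla antagonist read: HEK293T cells in DMEM with dialyzed FBS and 25 mM HEPES were treated 3 hrs under 0.25 uM final NKH477, then viability measured by CellTiter-Glo luminescence.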

[2] = cAMP Responsive Elements (CRE) small molecule agonists, cell-based qHTS assay: qHTS cell viability counter screen (AID 2060914); further: nearly all actives have a fitted effect of over 50% in size
Method in brief: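 Cytotoxicity was measured as ATP luminescence (CellTiter-Glo, 30 min at room temperature) in the same wells as the CRE-bla FRET read-out. HEK293T CRE-bla cells had 3 h compound exposure at 37C/5% CO2.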

Compound	Potency [1]	Potency [2]	viability change, negative = cytotoxic [1]	activity change, negative = cytotoxicity [2]
CCNC(=O)C(C)OC(=O)Nc1ccccc1 (centres undefined)	inactive	inactive	–	–
C[N+](C)(C)CCO	inactive	inactive	–	–
CC(=O)/C(C)=C/C1C(C)=CCCC1(C)C (centres undefined)	inactive	inactive	–	–
CC1=CC[C@@]23C[C@@H]1C(C)(C)[C@@H]2CC[C@H]3C	inactive	inactive	–	–
O=C(O)/C=C/C(=O)O	inactive	inactive	–	–
CC/C(=C(/CC)c1ccc(O)cc1)c1ccc(O)cc1	inactive	inactive	–	–
CCCCOc1ccc(C(=O)CCN2CCCCC2)cc1	inactive	inactive	–	–
[O-][n+]1ccc(Cl)cc1	inactive	inactive	–	–
CCCC(C)CCC(C)=O (centres undefined)	inactive	inactive	–	–
NCc1ccco1	inactive	inactive	–	–
O=c1[nH]c(=O)c2[nH]c(=O)[nH]c2[nH]1	–	–	-5.49% [at 8.39 µM]	8.03% [at 8.39 µM]
CCc1cccc(C)c1N	inactive	inactive	–	–
CCOC(=O)OC(C)OC1=C(C(=O)Nc2ccccn2)N(C)S(=O)(=O)c2ccccc21 (centres undefined)	inactive	inactive	–	–
S=C(SSSSSSC(=S)N1CCCCC1)N1CCCCC1	–	–	6.65% [at 18.9 µM]	-4.69% [at 18.9 µM]
O=C1NCCN1	inactive	inactive	–	–
O=C(c1ccccc1)c1ccc(O)cc1	inactive	inactive	–	–
CC(=O)c1cccc([N+](=O)[O-])c1	inactive	inactive	–	–
